Results on 23 molecules are retold here after PubChem BioAssay (Tox21).

Molecules are shown by their SMILES. Values without a mark were called inactive. Results filed as inconclusive are left out. Calls of active or inactive are those of the source. Calls come from the whole dose curve; as a rule, active = well fitted curve in the direction sought with a large enough effect in the repeat runs; inconclusive = weak or mixed curves; inactive = no such curve, though single readings can be large; an effect the other way counts as inactive or inconclusive.

Test [1] is described as follows: qHTS RealTime-Glo MT Cell Viability Assay in HEK293 cells - 40 hour (AID 1224874). Note: nearly all actives have a fitted effect of over 50% in size. Note: potency is the fitted concentration of half-maximal effect. As to conditions: RealTime-Glo luminescence; max response: hits give low values. The gist of the method:
(§1)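 600 HEK293 cells per well, dispensed already mixed with RealTime-Glo MT reagents. Compound dosing came 5 h later. The same wells were read for luminescence at 0, 8, 16, 24, 32 and 40 h of exposure at 37 C.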
A general note: In qHTS, concentration-response curves come from the screen itself.

The nature of test [2]: A CellTox Green Cytotoxicity Assay to monitor cytotoxicity in HepG2 cells - 16 hour (AID 1224876). Note: nearly all actives have a fitted effect of over 45% in size. Note: potency is the fitted concentration of half-maximal effect. As to conditions: CellTox Green fluorescence; series mostly up to 76.8 µM. The gist of the method:
(§2)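 First, HepG2 cells (600/well) mixed with reagent were plated; second, after 5 h at 37 C they received compounds via pintool; third, fluorescence was measured at 0 h through 40 h at 8 h intervals.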

Test [3] is described as follows: qHTS RealTime-Glo MT Cell Viability Assay in HepG2 cells - 32 hour (AID 1224877). Note: nearly all actives have a fitted effect of over 55% in size. Note: potency is the fitted concentration of half-maximal effect. To be noted: RealTime-Glo luminescence; series mostly up to 76.8 µM. An outline of the steps:
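Cells + NanoLuc/prosubstrate dispensed (600 cells/well) → 5 h at 37 C/5% CO2 → compounds in DMSO transferred → 40 h incubation at 37 C, luminescence read at 0, 8, 16, 24, 32, 40 h.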

Test [4] in a line: A CellTox Green Cytotoxicity Assay to monitor cytotoxicity in HepG2 cells - 24 hour (AID 1224878). Note: nearly all actives have a fitted effect of over 45% in size. Note: potency is the fitted concentration of half-maximal effect. To be noted: CellTox Green fluorescence; series mostly up to 76.8 µM. The gist of the method: as §2
Test [5] can be described thus: A CellTox Green Cytotoxicity Assay to monitor cytotoxicity in HepG2 cells - 40 hour (AID 1224879). Note: nearly all actives have a fitted effect of over 40% in size. Note: potency is the fitted concentration of half-maximal effect. To be noted: CellTox Green fluorescence; series mostly up to 76.8 µM. An outline of the steps: as §2
Test [6] in a line: qHTS RealTime-Glo MT Cell Viability Assay in HEK293 cells - 0 hour (AID 1224880). Note: top concentration of the series differs between compounds; nearly all actives have a fitted effect of over 45% in size. As to conditions: RealTime-Glo luminescence; series mostly up to 76.8 µM. The gist of the method: as §1
Test [7] in a line: A CellTox Green Cytotoxicity Assay to monitor cytotoxicity in HEK293 cells - 32 hour (AID 1224881). Note: nearly all actives have a fitted effect of over 40% in size. Note: potency is the fitted concentration of half-maximal effect. As to conditions: CellTox Green fluorescence; series mostly up to 76.8 µM. An outline of the steps:
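Dead-cell fluorescence measured kinetically: asymmetric cyanine dye, HEK293, 600 cells/well, 5 h settle, 23 nL cpd/DMSO, 37 C, reads 0–40 h every 8 h.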

The nature of test [8]: A CellTox Green Cytotoxicity Assay to monitor cytotoxicity in HepG2 cells - 32 hour (AID 1224883). Note: nearly all actives have a fitted effect of over 50% in size. Note: potency is the fitted concentration of half-maximal effect. As to conditions: CellTox Green fluorescence; series mostly up to 76.8 µM. An outline of the steps:
as §2

A short description of test [9]: A CellTox Green Cytotoxicity Assay to monitor cytotoxicity in HepG2 cells - 0 hour (AID 1224882). Note: nearly all actives have a fitted effect of over 35% in size. As to conditions: CellTox Green fluorescence; series mostly up to 76.8 µM. An outline of the steps:
as §2
% is set by controls: 0 for no effect and ±100 for the full control effect.

`N#CCCOCCC#N`: the max response in [1] was 2.28%. The Potency result in test [2], in [3], in test [4], in test [5], in test [6] and in test [7] was “inactive” each time. Besides, the Potency result in [8] is “inactive”.
For the molecule `Clc1cccc(Cl)n1`, the max response in test [1] is 3.2%. Besides, the Potency result in test [2], in [3], in test [4], in test [5], in test [6] and in test [7] was “inactive” throughout. In test [8], the Potency result was “inactive”.
As for `C=C(C)C1CCC(C)CC1O` (centres undefined), the max response in test [1] was 5.16%. Besides, the Potency result in [2], in test [3], in test [4], in test [5], in [6] and in [9] was “inactive” throughout. Moreover, in test [8], the Potency result was “inactive”.
For the molecule `Cc1cc(F)ccc1-c1cc(N2CC[C@@H](O)[C@H]2CO)ncc1N(C)C(=O)C(C)(C)c1cc(C(F)(F)F)cc(C(F)(F)F)c1`, the Potency in [1] was 17.1 µM (active); in test [2], 43 µM (active); in test [3], 38.3 µM (active); in test [4] it was 38.3 µM (active); in [5], 43 µM (active); in [8] it was 43 µM (active). Moreover, the Potency result in test [9] was “inactive”.
Take `CC1(C)[C@H]2CC[C@]1(C)C(=O)C2`: the max response in [1] was 16%. Further, the Potency entry in test [2], in test [3], in [4], in test [5], in [6] and in [7] was “inactive” throughout. In addition, the Potency entry in test [9] and in [8] was “inactive” each time.
On to `CCCCCCCCOC(=O)c1cc(O)c(O)c(O)c1`, for which the Potency was 11 µM (active) in [1]; 19.5 µM (active) in test [3]; 43.6 µM (active) in test [4]; 24.5 µM (active) in test [5]; 43.6 µM (active) in [8]. Moreover, the Potency entry in test [6] and in test [9] was “inactive” each time.
Turning to `O=C1OCc2ccccc21`, the max response in test [1] is 15.2%. The Potency result in test [2], in [3], in [4], in test [5], in test [6] and in [7] was “inactive” each time. Further, the Potency entry in [8] was “inactive”.
As to `CCCCCCCCCCCCCCCCC(C(=O)O)C(O)(CC(=O)O)C(=O)O` (centres undefined), the max response in [1] is -0.507%. For the same molecule, the Potency entry in test [3], in [6], in test [7] and in test [9] was “inactive” throughout.
`CCC(O)CO` (centres undefined): the max response in test [1] is -1.31%. In addition, the Potency entry in [2], in test [3], in test [5], in test [6], in test [7] and in test [9] was “inactive” each time. Further, in test [8], the Potency entry was “inactive”.
As to `Nc1cc([N+](=O)[O-])ccc1Cl`, the max response in [1] was 0.705%. Besides, the Potency entry in [2], in [3], in test [5], in test [6], in test [7] and in test [9] was “inactive” in each case. In test [8], the Potency entry is “inactive”.
Consider `CCCCCN=C(N)N/N=C/c1c[nH]c2ccc(OC)cc12`, for which the Potency in test [1] is 4.25 µM (active); in test [2] it was 6.74 µM (active); in test [3] it was 5.35 µM (active); in test [4], 5.35 µM (active); in [5], 5.35 µM (active); in test [7], 6.01 µM (active). In [8], the Potency is 6.01 µM (active). Further, in test [9], the Potency result was “inactive”.
For the molecule `O=C1CCC/C=C\CCCCCCCCCC1`, the max response in [1] was -5.39%. Besides, the Potency result in test [2], in test [3] and in [6] was “inactive” in each case.
`CCc1c(C)cc(N)c(CC)c1N`: the max response in test [1] was 1.8%. For the same molecule, the Potency entry in test [2], in [3], in test [4], in test [5], in [6] and in test [7] was “inactive” in each case. Besides, the Potency entry in test [9] and in test [8] was “inactive” in each case.
In the case of `Clc1nc(C(Cl)(Cl)Cl)c(Cl)c(Cl)c1Cl`, the Potency in test [1] is 0.011 µM (active); in test [4], 43.6 µM (active); in test [5], 43.6 µM (active); in [8], 43.6 µM (active). In addition, the Potency entry in [2], in test [6] and in test [9] was “inactive” throughout.
As to `CCCCCCCC/C=C\CCCCCCCC(=O)N(CCO)CCO`, the Potency in test [1] is 43.5 µM (active). Besides, the Potency result in test [2], in [3], in test [6] and in test [9] was “inactive” throughout.
As to `O=C1C=CC(=O)N1c1cccc(N2C(=O)C=CC2=O)c1`, the Potency is 9.77 µM (active) in test [1]; 13.8 µM (active) in test [2]; 15.5 µM (active) in test [3]; 12.3 µM (active) in test [4]; 12.3 µM (active) in [5]; 11 µM (active) in test [8]. Further, the Potency result in test [6] and in test [9] was “inactive” in each case.
Turning to `O=[N+]([O-])c1ccc(O)c2ncccc12`, the Potency in test [1] was 9.52 µM (active); in test [5] it was 4.25 µM (active). For the same molecule, the Potency entry in [3], in test [6] and in test [7] was “inactive” in each case.
Turning to `C/C=C/C(=O)OCC(C)C`, in test [1], the max response is 5.85%. The Potency result in [2], in test [3], in test [5], in [6], in [7] and in [9] was “inactive” throughout. Besides, the Potency entry in [8] was “inactive”.
`Cc1cc(C)c(O)c(C(C)(C)C)c1`: in test [1], the max response was -8.82%. For the same molecule, the Potency entry in test [2], in test [3], in test [5], in test [6], in [9] and in test [8] was “inactive” in each case. Moreover, in test [7], the Potency is 27.5 µM (active).
For the molecule `COc1cccc(-c2ccc(/C=C\CN3CCCCCC3)cc2Cl)c1`, the Potency was 43.4 µM (active) in test [1]; 43.4 µM (active) in test [2]; 48.7 µM (active) in test [3]; 43.4 µM (active) in test [4]; 38.7 µM (active) in test [5]; 43.4 µM (active) in test [7]. In addition, in test [8], the Potency is 38.7 µM (active). The Potency result in test [9] was “inactive”.
As for `Cc1ccc(Cl)c(N)c1Cl`, the max response in test [1] was -1.11%. Further, the Potency entry in test [2], in test [6] and in test [9] was “inactive” throughout.
As to `Oc1ccc(Cl)cc1C1CCCC1`, the max response in [1] is -29.3%. In addition, the Potency in [2] is 54.9 µM (active); in test [5], 54.9 µM (active); in [7], 49 µM (active); in test [8], 54.9 µM (active). The Potency result in test [3], in test [6] and in test [9] was “inactive” in each case.
For the molecule `CCCCC/C=C\C=C\C(=O)OCC`, the Potency was 57.2 µM (active) in test [1], 22.8 µM (active) in test [4], 36.1 µM (active) in [5] and 25.6 µM (active) in [8]. In addition, the Potency entry in test [2] and in test [6] was “inactive” throughout.
